# This excerpt belongs to a sample that is enriched for hits.
# Anesthetic bind – candidate novel general anesthetic via apoferritin binding; Potency, µM (titrated, usually from 77.5 µM), for the others: at the top dose activity change, negative = displacement, actives largely listed as inhibitors; apoferritin/1-aminoanthracene competitive binding, fluorescence; AID 485281; 350,000 tested, 0.074% active; P02791; also: % is scaled to controls: 0 for no effect and ±100 for the full control effect; nearly all actives have a fitted effect of over 20% in size
# Target sequence (P02791 2-175 limits assumed): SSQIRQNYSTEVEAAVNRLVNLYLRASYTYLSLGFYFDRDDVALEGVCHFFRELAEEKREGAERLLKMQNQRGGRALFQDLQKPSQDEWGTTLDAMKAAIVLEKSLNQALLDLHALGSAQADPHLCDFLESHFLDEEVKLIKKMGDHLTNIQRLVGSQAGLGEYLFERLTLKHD
#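 Steps: apoferritin (10 uM) was premixed with half-saturated 1-AMA in PBS, compounds were pin-transferred, plates stood 10 min at room temperature, fluorescence was read at 380/535 nm, and curves were fitted with a Hill equation.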
# HttQ103 aggreg – inhibitors of mutant huntingtin aggregate formation in PC12 cells; PC12 HttQ103-GFP aggregates, Acumen cytometry, 40 h; Potency, µM (doses to about 46.1 µM), without a hit: at the top dose activity change, negative = inhibition, usual class: inhibitors; 220,000 tested, 1.1% active; AID 1688; also: % is scaled to controls: 0 for no effect and ±100 for the full control effect; nearly all actives have a fitted effect of over 60% in size
#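 Aggregate formation scored by laser-scanning cytometer (488 excitation, 500–530 emission) in lysed PC12 cells expressing Q103-GFP after 100 nM tebufenozide induction; library tested in dose series, with ATPLite reagent added in the multiplex.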
# Epigenetic reg – regulators of epigenetic silencing causing reporter derepression in mouse cells; 280,000 tested, 0.2% active; murine LDR cells, GFP reporter derepression, 30 h; Potency, µM (titrated, usually from 53.9 µM), without a hit: at the highest dose GFP activation, actives largely listed as activators; also: % of control where 0% means no effect; nearly all actives have a fitted effect of over 60% in size
#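 Murine LDR cells carrying a silenced, genomically integrated CMV-driven GFP reporter were exposed to compound for 30 hours at 37 C. After PBS washes, GFP-positive cells (20–120 um objects) were counted by laser-scanning microplate cytometry.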
# PINK1 expr mod – changes PINK1 expression; AID 624263; 410,000 tested, 0.2% active; PINK1 immunofluorescence, high-content cytometry, 24 h; Potency, µM (series often up to 76.6 µM), inactives show top-dose activation (PINK1 increase), hits mostly activators; active = well fitted activation curve with a large enough effect; inconclusive = small, poorly fitted or top-dose-only effect; cell line not stated here; also: % of control where 0% means no effect; nearly all actives have a fitted effect of over 65% in size
#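 Stable cell line, 250 cells/well, 12 h attachment; compounds pinned at 5 concentrations, 24 h; CCCP control. Fixed with nuclear dye, primary antibodies 12 h at 10 degrees C, secondary plus cell stain; laser-scanning cytometer read.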
# HTT ATP protect – Huntington cell model cytoprotection by ATP luminescence; PC12 HTT-Q103 induced, cytoprotection, ATP luminescence, 40 h; Potency, µM (titrated, usually from 56.4 µM), inactives show cytoprotection (ATP increase), most hits filed as activators; 230,000 tested, 0.14% active; AID 1471; also: % of control where 0% means no effect; nearly all actives have a fitted effect of over 45% in size
#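 Cells were plated at 1500 per well in phenol red-free DMEM with 5% equine and 5% calf serum. Tebufenozide (100 nM final) and compounds were added, then ATPlite reagent, and luminescence was read.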
# PTAP TSG101 blk – blocks PTAP/TSG101 interaction to inhibit HIV-1 budding | Potency, µM (top dose mostly 115 µM), without a hit: at the top dose activity change, negative = inhibition, actives largely listed as inhibitors | Q99816 | Fluorescence polarization, FITC-PTAP peptide / Tsg101 binding | 340,000 tested, under 10 active | AID 493005; active = well fitted inhibition curve with a large enough effect in the main read-out, with a control signal flat, not every such curve was filed as active; inconclusive = small, poorly fitted or top-dose-only effect, or effect the other way, or a change in a side signal; inactive = no such curve, though single readings can be large or run the other way; also: % of control where 0% means no effect
# Target sequence (Q99816 whole entry, looked up): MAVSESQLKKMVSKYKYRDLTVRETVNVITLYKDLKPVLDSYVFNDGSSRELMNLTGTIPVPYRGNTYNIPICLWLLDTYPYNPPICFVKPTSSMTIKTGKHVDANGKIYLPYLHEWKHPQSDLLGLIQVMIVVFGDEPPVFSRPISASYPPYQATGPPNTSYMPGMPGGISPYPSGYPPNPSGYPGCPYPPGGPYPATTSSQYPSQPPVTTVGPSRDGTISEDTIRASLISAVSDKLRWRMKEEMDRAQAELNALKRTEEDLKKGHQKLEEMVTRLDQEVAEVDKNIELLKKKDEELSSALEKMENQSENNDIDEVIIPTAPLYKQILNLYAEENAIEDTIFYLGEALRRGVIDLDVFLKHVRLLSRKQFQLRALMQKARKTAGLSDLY
#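 Compounds were pin-transferred onto Tsg101 binding domain (10 uM final) in HEPES pH 7.5 buffer, then FITC-PTAP peptide was added at 50 nM final. After 20 min at RT, polarization reported peptide displacement across a qHTS concentration series.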
# The depositor's hits bear a star; ? = inconclusive; / = no result shown; ! = a repeat was not active; [ ] = another dose, or the depositor's remark. Unless noted, calls follow the shape of the dose curve; as a rule, active = well fitted curve in the direction sought with a large enough effect; inconclusive = small, poorly fitted or top-dose-only effect, or another doubt; inactive = no such curve, though single readings can be large; an effect the other way counts as inactive or inconclusive. Potency is read from the fitted curve at half-maximal effect.
SMILES,Anesthetic bind,HttQ103 aggreg,Epigenetic reg,PINK1 expr mod,HTT ATP protect,PTAP TSG101 blk
COc1ccc(C(=O)CSc2cc(C)nc3nc(C)nn23)cc1OC,4.1%,/,-2.1%,/,12.6µM*,-3.7%
COc1ccccc1CNC(=O)CCCn1c(=O)c2cccn2c2ccccc21,?,/,12.7%,0.4%,/,/
O=C(Nc1nccs1)c1ccc(S(=O)(=O)NCC2CCCCC2)cc1,14.1µM*,?,-1.6%,13.9%[38.3 µM],-11.4%,/
O=C(CN1N=C(c2ccc(Cl)cc2)CCC1=O)NCCc1ccccc1,?,/,5.7%,0.8%,/,/
Cc1ncc(CO)c(/C=N/NC(=O)c2ccc(O)cc2)c1O,686.0%,?,-1.1%,-1.5%,11.4%[10 µM],-3.3%
N#Cc1cc(C(=O)c2cc(Br)ccc2O)cn(C2CCCCC2)c1=O,?,18.2%,-1.2%,22.4µM*,-10.7%,-0.3%
O=[N+]([O-])c1ccc(NNC(=S)Nc2ccc(F)cc2)cc1,2.4%,?,3.0%,14.1µM*,25.2%[10 µM],-7.5%
Cc1cccc(N=c2oc3cc(O)ccc3cc2C(N)=O)c1,235.2%,8.91µM*,-1.0%,4.2%,-40.3%,2.0%
Cc1ccc(S(=O)(=O)NC(C)C(=O)NC2CCCCCC2)cc1 (centres undefined),-3.5%,0.891µM*,-0.1%,0.8%,-1.5%[0.074 µM],-3.1%
CN1CCN(C(=O)c2ccc3c(=O)n(Cc4ccc5c(c4)OCO5)c(=S)[nH]c3c2)CC1,/,/,/,0.9%,/,/
CNc1nc(SCc2ccccc2Cl)nc2c1CCCC2,-17.1%,10µM*,-0.9%,?,-22.0%[10 µM],0.8%
CCCCN(C)S(=O)(=O)c1ccc(C(=O)Nc2nnc(CSC)o2)cc1,-13.1%,8.91µM*,-1.2%,1.1%,-66.3%,-3.6%
Cc1sc(-c2cc3c([nH]c2=O)CC(c2ccccc2)CC3=O)nc1-c1ccc(Cl)cc1 (centres undefined),-13.1%,/,17.8µM*,5.2%,/,/
Cc1nc([N+](=O)[O-])c(Br)n1Cc1ccc(Cl)c(Cl)c1,?,8.91µM*,1.1%,-2.2%,6.9%[10 µM],-1.5%
O=C1c2ccccc2C(=O)N1c1nc(-c2ccc(F)cc2)cs1,/,/,/,-0.1%,/,/
CCOc1ccc(C(=O)N/N=C(/C)C2C(=O)c3ccccc3C2=O)cc1,-5.3%,10µM*,-1.2%,0.9%,9.9%[10 µM],2.1%
O=C(N/N=C\c1cn(-c2ccccc2)nc1-c1ccccc1)c1ccc(Br)o1,-10.2%,25.1µM*,-2.6%,3.0%,-49.2%,-2.6%
Cn1cc(/C=C/c2cc[n+](C)cc2)c2cc(F)ccc21,98.1%,/,/,11.2µM*,/,?
Cc1nc2ccccc2n1CCc1nc2c3ccccc3nc(SCc3ccc(C#N)cc3)n2n1,-0.6%,/,2.6%,-0.1%,/,/
Cc1cc(N/N=C/c2ccc(Cl)cc2)nc(NCc2ccccc2)n1,2.0%,12.6µM*,0.0%,-0.8%,/,-1.5%
CC1CCN(C(=O)c2cc3nc(-c4ccccc4)cc(-c4ccccc4)n3n2)CC1,-9.6%,?,0.1%,26.5%[38.3 µM],?,-4.0%
COc1ccccc1OC(C)C(=O)Nc1ccc(-c2nc3ccccc3s2)cc1 (centres undefined),-5.7%,/,35.5µM*,3.8%,/,/
O=C(c1nc2ncccn2n1)N1CCOc2ccc(C(O)C(c3ccccc3)c3ccccc3)cc2C1 (centres undefined),/,/,/,-0.3%,/,/
CCCC(=O)NC(c1ccco1)c1cc(Cl)c2cccnc2c1O (centres undefined),-5.7%,?,?,-3.0%,0.8%,-0.5%
Cc1cccc(Nc2nc(-c3ccccc3)c(C(=O)Nc3cccnc3)s2)c1,35.7%,6.31µM*,-1.0%,2.7%,11.6%[10 µM],2.3%
SMILES,Anesthetic bind,HttQ103 aggreg,Epigenetic reg,PINK1 expr mod,HTT ATP protect,PTAP TSG101 blk
CC(=O)N/N=C/c1ccc([N+](=O)[O-])o1,/,31.6µM*,/,/,-366.8%,/
CCc1ccc(C(=O)COC(=O)c2cc([N+](=O)[O-])ccc2NCCO)cc1,?,-11.5%,-0.9%,-0.8%,16.5%[0.074 µM],0.5%
Cc1cc(C(=O)Nn2c(-c3ccc(Br)cc3)nc3ccccc3c2=O)ccc1[N+](=O)[O-],-12.2%,35.5µM*,0.9%,?,8.2%[10 µM],-3.4%
Cn1c(=O)c(C#N)c(-c2ccc(F)cc2)c2cc(C(=O)c3cc(Cl)cc(Cl)c3O)cnc21,-0.4%,16.0%[9.22 µM],1.1%,25.1µM*,0.0%[10 µM],-15.0%
CC(C)(C)Cc1c(-c2ccc(F)cc2)nc2ccc(Br)cn12,/,/,/,35.5µM*,/,/
Cc1ccc2c(c1)NC(=O)CC(c1ccccc1)=N2,-11.5%,-12.2%,-1.0%,-0.8%,26.8%[1.9 µM],-2.6%
Cc1cc(-c2ccccc2)n[nH]1,-8.5%,-7.6%,2.6%,6.4%,-36.7%,-1.4%
C/C(=N\NC(=O)c1ccccc1)c1nc2ccccc2n1C,-7.2%,11.2µM*,-1.9%,0.6%,/,-2.8%
CC(C)CCNC(=S)Nc1ccc([N+](=O)[O-])cc1,2.8%,20µM*,1.0%,?,30.0%[0.074 µM],0.1%
Cc1ccc2c(c1)CN(CCNC(=O)c1ccc3nc(C)[nH]c3c1)CC(C)O2 (centres undefined),/,/,/,0.3%,/,/
O=S(=O)(c1ccc(-n2cnnn2)cc1)N1CCN(c2cccc(Cl)c2)CC1,0.5%,/,0.0%,-0.5%,/,/

# Assay outcomes as filed in PubChem.
